Reference: PubChem BioAssay AID1851 (National Center for Advancing Translational Sciences (NCATS), 2009)
Values joined by “and” are separate entries in the source; they are usually repeats but may differ in a detail not shown here. Identical values can stand only once. Screen size: about 16,000 compounds; about 5,800 (36%) were called active. About 23% were inconclusive and are not listed. Calls follow the shape of the dose curve; as a rule, active = well fitted curve in the direction sought with a large enough effect; inconclusive = small, poorly fitted or top-dose-only effect, or effect the other way; inactive = no such curve, though single readings can be large or run the other way. Some of the results follow.

Each compound was assayed against Cytochrome P450 2C19 (Homo sapiens) (UniProt P33261) (assay: Cytochrome panel assay with activity outcomes). Conditions: recombinant CYP, pro-luciferin dealkylation, luminescence, p450-cyp2c19; series mostly up to 57.1 µM; activity, negative = inhibition: at the top concentration.
Cytochrome P450 2C19 (Homo sapiens), sequence (P33261 whole entry, looked up): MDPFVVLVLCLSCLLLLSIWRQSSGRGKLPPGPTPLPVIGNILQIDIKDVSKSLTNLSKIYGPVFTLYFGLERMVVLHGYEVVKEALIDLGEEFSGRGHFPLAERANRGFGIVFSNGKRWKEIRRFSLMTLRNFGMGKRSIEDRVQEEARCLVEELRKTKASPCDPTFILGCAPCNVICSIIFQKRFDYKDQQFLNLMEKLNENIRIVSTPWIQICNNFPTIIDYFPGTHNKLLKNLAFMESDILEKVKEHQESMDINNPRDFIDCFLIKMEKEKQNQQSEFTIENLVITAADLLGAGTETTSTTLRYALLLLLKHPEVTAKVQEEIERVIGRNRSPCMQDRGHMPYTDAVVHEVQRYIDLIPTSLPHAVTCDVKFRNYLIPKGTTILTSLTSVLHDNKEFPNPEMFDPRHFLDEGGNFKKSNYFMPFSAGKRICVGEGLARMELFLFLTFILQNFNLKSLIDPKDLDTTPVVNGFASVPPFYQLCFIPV
% is scaled to controls: 0 for no effect and ±100 for the full control effect.

activity, negative = inhibition, inactive:
O=S(=O)(O)c1ccc(N=Nc2ccccc2)cc1 6.93% [at 11.4 µM]
CCCCCC(=O)O[C@H](CC(=O)O)C[N+](C)(C)C 6.24%
COc1ccc(-c2nc3cnc(N4CCNCC4)nc3n(C3CC3)c2=O)cc1 -13.4%
CC1(C)CC(NC(=O)c2ccc3c(c2)OCO3)CC(C)(C)N1 0.393%
O=C(O)CCNc1ccccc1C(=O)O 16.3% [at 11.4 µM]
CCC[C@H]1C(=O)N2C(N(C)C)=Nc3ccc(C)cc3N2C1=O -39.6% [at 25.6 µM]
CC(C)=NO[C@@H](C)c1cn([C@H](CO)Cc2ccccc2)nn1 -12.3% [at 11.4 µM] and -23.6% [at 11.4 µM]
COc1ccc2c(c1)c(CC(=O)OCC(=O)O)c(C)n2C(=O)c1ccc(Cl)cc1 -14.1% [at 25.6 µM]
C[C@@H](N)[C@@H](C)Cc1ccccc1 -14.2% [at 11.4 µM]
CC(=O)OC[C@@H]1O[C@H](C/C=N\O[C@@H](C)c2cn([C@H](CO)Cc3ccccc3)nn2)C=C[C@@H]1OC(C)=O 25.9% [at 11.4 µM] and 17.9% [at 11.4 µM]
CC1(C)OC(=O)NC1=O 24.8% [at 25.6 µM]
C(=N/Nc1nnc2c(n1)[nH]c1ccccc12)/c1cccnc1 -3.42% [at 11.4 µM]
N#CC(CC(=O)O)=C(c1ccccc1)c1ccccc1 5.19% [at 11.4 µM]
O=c1oc2c(Cl)cc(Cl)cc2cc1-c1nnc(Nc2ccccc2F)s1 -20.3%
OC(CCCN1CCCCC1)(c1ccccc1)c1ccccc1 -10.8% [at 25.6 µM]
CCOC(=O)N/N=C1/C[C@@H](O)[C@@H](O)[C@@H]2[C@@H]3C(=O)N(C(C)(C)C)C(=O)[C@H]3CC[C@H]12 1.59% [at 11.4 µM]
COC(=O)[C@@]1(Cc2ccc(F)cc2)[C@H]2c3cc(C(=O)N4CCCC4)n(Cc4ccc(OC(F)(F)F)cc4)c3C[C@H]2CN1C(=O)c1ccccc1 -38.2%
c1nc(NCCc2cnc[nH]2)c2[nH]cnc2n1 -12.5% [at 11.4 µM]
CC(C)c1cc(CN(C)C)c(O)c(C(C)(C)C)c1 -2.3% [at 11.4 µM]
O=[N+]([O-])c1ccc2c(c1)S(=O)c1ccccc1-2 (stereo not drawn) 14.6% [at 11.4 µM]
COc1cc2ccccc2cc1C(=O)Nc1ccc(S(=O)(=O)Nc2cc(C)on2)cc1 -13.9%

AC50, active:
O=c1c2ccccc2nnn1CSc1ccc2c(c1)OCCO2 1.12 µM
O=C(N/N=C/C1C(c2ccccc2)C1(Cl)Cl)c1cccc(Br)c1 (stereo not drawn) 7.08 µM
CC(C)(C)OC(=O)N1CCCC1C(=O)NCCc1ccccc1 (stereo not drawn) 6.31 µM
CCOC(=O)c1cnc(SCCc2ccccc2)nc1N 7.94 µM
COc1ccc(O[C@H]2C=C[C@@H](c3ccccc3)O[C@H]2COC(=O)CC/C(C)=N\O[C@@H](C)c2cn([C@H]3COC[C@H]3O)nn2)cc1 2.51 µM
COc1ccc(O[C@H]2C=C[C@@H](c3ccccc3)O[C@H]2COC(=O)CC/C(C)=N\O[C@@H](C)c2cn([C@H](CO)Cc3ccccc3)nn2)cc1 63.1 nM and 631 nM
C[C@@H]1CC[C@H]2C(=O)O[C@H](CN=[N+]=[N-])CN2[C@@H]1c1ccc(Br)cc1 0.398 µM
O=C(O)CN1CCN(Cc2ccc(F)cc2Cl)C1=O 5.01 µM
CO/N=C/c1ccc(N2CCN(C(=O)c3ccc(Cl)cc3Cl)CC2)c([N+](=O)[O-])c1 5.01 µM
O=C(NCc1ccco1)C(c1ccccc1)N(C(=O)Cc1cccs1)c1ccccc1F (stereo not drawn) 3.16 µM
CCCC/C=C/C(NC(=O)c1cccs1)c1ccccc1 (stereo not drawn) 1.58 µM
O=C(Nc1ccc(F)cc1)c1ccc(-n2ccnc2)nc1 0.0708 µM
Cc1cc(NCc2ccccn2)ccc1Br 2.82 µM
COC(=O)[C@@]1(Cc2ccccc2)[C@H]2c3cc(C(=O)N4CCCC4)n(Cc4ccc(C)o4)c3C[C@H]2CN1C(=O)c1ccccc1 2.51 µM
c1ccc(Cc2nnc(Sc3ccccc3)c3ccccc23)cc1 5.01 µM
Cc1ccc(C(=O)Nc2ccccc2Oc2ccccc2)cc1[N+](=O)[O-] 3.16 µM
CC(C)=CC(=O)Nc1nnc(C(C)C)s1 25.1 µM
COc1ccc(-c2n[nH]c(C)c2-c2ccc(Cl)cc2)c(O)c1 2.51 µM
Cc1sc(NC(=O)c2ccco2)c(C(c2cccnc2)N2CCN(C)CC2)c1C (stereo not drawn) 20 µM
O=C(Nc1cccc(Cl)c1)N1CCN2C(=O)c3ccccc3C12c1ccccc1 (stereo not drawn) 2.24 µM

AC50, inactive:
Cc1cc(Nc2ccccc2)nc(N)n1
Cc1cnc(CNc2cc(-c3cccc(C#N)c3)ncn2)cn1
